Assay results reported in the supplement of paper PMC11417369.
± gives the standard deviation of the averaged measurements. The full ranking holds about 25,000 sequences; the median of “ln(normalized median fluorescence intensity)” is about 8.9, and the highest 2% start at about 10. This excerpt belongs to a sample that is enriched for the highest values.

test system: PfAP2-LT AP2 domain (GST-tagged); experiment: gcPBM binding intensity (ln(normalized median fluorescence intensity)); higher = stronger DNA binding
Outline: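 The highest Masliner-normalised natural-log median intensity across replicate spots of either probe orientation is reported as binding intensity. GST-tagged P. falciparum DNA-binding domains expressed in E. coli were applied for 1 h to an Agilent 4 × 180k array of primer-extended double-stranded 36-bp intergenic genomic probes plus negative controls, and bound protein was detected with Alexa488 anti-GST antibody and scanned at 488 nm.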

| Sequence | gcPBM binding intensity (ln) |
| --- | --- |
| TTTTACACTTTTTTTTGTACACACTAAAAAGATTAA [XGTACX_site8407] | 8.59 ± 0.52 |
| TGAATGTAAGAAAATACACACTAGTATAGTAACACC [CACACA_site5131] | 9.24 ± 0.38 |
| ATAATAAATGATAGCACACATATGTACATAAATACA [CACACA_site4634] | 9.24 ± 0.31 |
| ATAAAATGAACAAACACACACACATATATATATATA [CACACA_site2402] | 10.2 ± 0.13 |
| TAAACACCCATATAAACACACATACATACATACATA [CACACA_site5383] | 9.53 ± 0.4 |
| ATATTGGAATAAATTTGTACATATATATATTATTCA [XGTACX_site916] | 8.7 ± 0.44 |
| TATTAAACTTGACACACACACACACGCATATATAAA [CACACA_site6496] | 10.1 ± 0.14 |
| AGCACCCACCAACACACACACACACCCACCCACCGA [CACACA_site368] | 10.22 ± 0.028 |
| AAAAAAAAAAGACACACACACACATACACATACATA [CACACA_site7362] | 9.97 ± 0.071 |
| AAAAAAAAAAAAAAATGTACATATATAATATTTATA [XGTACX_site5117] | 8.54 ± 0.57 |
| TATATAATTATAAGAACACACATATATATATATATA [CACACA_site2472] | 9.6 ± 0.16 |
| TATCTGTATTTGTATACACACAAATGTATTTATTTA [CACACA_site4830] | 8.94 ± 0.44 |
| ATAAATACTAGGCACACACACATATATATATATATA [CACACA_site2080] | 10.4 ± 0.014 |
| AATAAAAAGGAACACACACACACACCGATATATATA [CACACA_site5895] | 10.08 ± 0.085 |
| CGCGCACCCAGACACACACACACACCCATATATATA [CACACA_site2203] | 9.96 ± 0.25 |
| TTCTATTCAAATGCAAAATTATTAAATAAAAAATAA [GTGCAC_negctrl_site708] | 8.31 ± 0.43 |
| TAATAATCCACAAGCACACACACACCCATATATATA [CACACA_site1267] | 9.96 ± 0.13 |
| TACTGATCTTTCTAGGTGCGCTGCTACCATTATCGT [GTGCAC_site9538] | 8.99 ± 0.49 |
| CTCCACAAACAAATCGCACACCCAACCCAACATATA [CACACA_site2650] | 9.68 ± 0.34 |
| TAAATTTTTATTTGTAGTACTATATATATATATATA [XGTACX_site1026] | 8.9 ± 0.12 |
| TTAAATGGAAAAATATGTACATATATATATATATTT [XGTACX_site2286] | 8.84 ± 0.35 |
| TAAAATATAAAACACACACACATATATATATATATT [CACACA_site224] | 9.72 ± 0.11 |
| TACAGACATACATACACACATACATATATATATATA [CACACA_site1940] | 9.82 ± 0.34 |
| TATACATACTCACCCACACACAAAAAAAAAAAAAAA [CACACA_site862] | 9.28 ± 0.47 |
